# Experimental data as given in PubChem BioAssay AID504333 (National Center for Advancing Translational Sciences (NCATS), 2011).
# In all, about 360,000 compounds went through this assay and about 16,000 (4.4%) were called active. A call without a number means that no potency is given here. About 9% were inconclusive and are not listed. The call rests on the fitted dose curve; in most records, active means well fitted inhibition curve with a large enough effect; inconclusive means small, poorly fitted or top-dose-only effect; inactive means no such curve, though single readings can be large or run the other way. The full list was thinned out, with actives kept by preference.
# Molecular target: Bromodomain adjacent to zinc finger domain protein 2B (Homo sapiens) (UniProt Q9UIF8)
# Sequence (Q9UIF8 whole entry, looked up, the tested form may be a part): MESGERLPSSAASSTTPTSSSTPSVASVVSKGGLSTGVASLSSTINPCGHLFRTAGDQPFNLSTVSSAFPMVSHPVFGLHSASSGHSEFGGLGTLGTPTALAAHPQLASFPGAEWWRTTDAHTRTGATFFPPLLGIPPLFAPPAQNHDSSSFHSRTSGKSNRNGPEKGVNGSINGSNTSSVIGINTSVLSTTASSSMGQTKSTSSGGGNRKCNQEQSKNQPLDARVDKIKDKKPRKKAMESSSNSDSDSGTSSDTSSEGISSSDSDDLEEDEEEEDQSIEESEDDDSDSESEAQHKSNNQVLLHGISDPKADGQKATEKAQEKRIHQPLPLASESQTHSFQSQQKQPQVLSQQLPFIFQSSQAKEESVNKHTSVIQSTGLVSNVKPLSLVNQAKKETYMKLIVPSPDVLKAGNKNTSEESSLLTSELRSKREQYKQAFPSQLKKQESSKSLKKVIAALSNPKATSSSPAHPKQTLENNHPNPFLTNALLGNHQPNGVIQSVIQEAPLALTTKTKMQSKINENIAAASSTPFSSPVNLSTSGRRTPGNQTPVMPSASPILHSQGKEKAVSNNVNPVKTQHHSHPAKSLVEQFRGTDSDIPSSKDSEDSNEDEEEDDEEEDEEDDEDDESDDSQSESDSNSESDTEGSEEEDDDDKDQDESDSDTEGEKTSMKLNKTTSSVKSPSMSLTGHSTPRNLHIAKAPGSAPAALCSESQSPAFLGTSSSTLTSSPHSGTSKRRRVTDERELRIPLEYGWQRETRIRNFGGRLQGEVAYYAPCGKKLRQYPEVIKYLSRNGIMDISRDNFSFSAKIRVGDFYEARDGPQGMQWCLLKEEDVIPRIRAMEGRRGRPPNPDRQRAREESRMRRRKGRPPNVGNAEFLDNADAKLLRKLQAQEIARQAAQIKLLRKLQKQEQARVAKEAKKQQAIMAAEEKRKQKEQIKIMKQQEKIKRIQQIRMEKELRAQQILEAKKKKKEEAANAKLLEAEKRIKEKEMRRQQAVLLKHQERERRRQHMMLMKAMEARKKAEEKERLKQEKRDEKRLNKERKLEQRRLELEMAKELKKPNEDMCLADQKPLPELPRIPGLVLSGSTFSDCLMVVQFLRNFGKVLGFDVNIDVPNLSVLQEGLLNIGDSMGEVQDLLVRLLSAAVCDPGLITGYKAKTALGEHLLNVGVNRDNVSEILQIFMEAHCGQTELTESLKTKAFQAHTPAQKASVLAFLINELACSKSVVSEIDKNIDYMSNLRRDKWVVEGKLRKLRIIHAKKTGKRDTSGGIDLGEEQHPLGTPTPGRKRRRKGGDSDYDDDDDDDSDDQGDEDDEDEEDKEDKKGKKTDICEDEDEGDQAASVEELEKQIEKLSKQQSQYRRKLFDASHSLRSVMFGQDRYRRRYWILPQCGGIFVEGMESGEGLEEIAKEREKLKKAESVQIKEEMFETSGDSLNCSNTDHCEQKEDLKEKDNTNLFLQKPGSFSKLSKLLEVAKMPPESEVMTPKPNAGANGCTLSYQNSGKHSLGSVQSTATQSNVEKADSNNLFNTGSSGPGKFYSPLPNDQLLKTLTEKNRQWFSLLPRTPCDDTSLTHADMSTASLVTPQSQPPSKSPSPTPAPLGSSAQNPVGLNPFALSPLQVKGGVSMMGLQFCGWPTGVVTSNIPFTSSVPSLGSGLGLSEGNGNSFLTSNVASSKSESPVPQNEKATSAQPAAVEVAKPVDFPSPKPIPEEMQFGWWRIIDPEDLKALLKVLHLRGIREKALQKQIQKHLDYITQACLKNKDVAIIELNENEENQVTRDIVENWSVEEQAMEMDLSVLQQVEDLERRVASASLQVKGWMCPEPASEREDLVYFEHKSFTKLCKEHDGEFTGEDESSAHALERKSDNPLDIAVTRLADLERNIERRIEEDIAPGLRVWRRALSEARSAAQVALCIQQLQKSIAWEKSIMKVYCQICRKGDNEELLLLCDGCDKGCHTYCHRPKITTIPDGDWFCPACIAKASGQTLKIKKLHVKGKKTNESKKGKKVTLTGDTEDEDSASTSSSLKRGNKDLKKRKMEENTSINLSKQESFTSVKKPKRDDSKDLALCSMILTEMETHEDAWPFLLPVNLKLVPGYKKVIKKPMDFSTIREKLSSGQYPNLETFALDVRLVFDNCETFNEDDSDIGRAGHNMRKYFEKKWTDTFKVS
# Test: qHTS Assay for Inhibitors of BAZ2B; further: nearly all actives have a fitted effect of over 60% in size
# Conditions: AlphaScreen BAZ2B-H3K14Ac peptide displacement; series mostly up to 114 µM
# Description: BAZ2B (bromodomain adjacent to zinc finger domain, 2B) belongs to a family of ubiquitously expressed bromodomain containing proteins, which biological function has not yet been elucidated. […] The interaction of BAZ2B with ISWI mediated by the BAZ1 motif has recently been described. […] The protocol is based on the AlphaScreen (PerkinElmer) displacement assay developed by NCGC [5], but uses the peptide ligand Biot-H3K14Ac, a high affinity binding partner for BAZ2B, in an AlphaScreen format. Although AlphaScreen has significant advantages with its utility in a variety of epigenetic target assays, the primary screening data provided in this deposition should be used with caution due to the prevalence of screening artifacts. The top compound concentration tested was 110uM in this assay, which increases number of actives and potential artifacts. An AlphaScreen counterscreen is highly recommended to be run against any putative actives to eliminate non-specific artifacts. Alternatively, one can use other AlphaScreen assays in PubChem to filter out promiscuous hits. Eberharter, A. et al. ACF1 improves the effectiveness of nucleosome mobilization by ISWI through PHD-histone contacts. The EMBO journal 23, 4029-4039. 2004. PMID: 15457208 [2] Jones, M.H. et al. A novel family of bromodomain genes. Genomics 63, 40-45. 2000. PMID: 10662543 [3] Yasgar, et al. Compound Management for Quantitative High-Throughput Screening. JALA. 2008 Apr;13(2):79-89. PMID: 18496600 [4] Inglese, et al. Quantitative high-throughput screening: a titration-based approach that efficiently identifies biological activities in large chemical libraries. Proc Natl Acad Sci. 1;103(31):11473-8. 2006. PMID: 16864780 [5] Quinn et al. A chemiluminescence-based method for identification of histone lysine methyltransferase inhibitors. Mol Biosyst 6(5): 782-8. 2010. PMID: 20567762 [6] Baell,Holloway. New substructure filters for removal of pan assay interference compounds (PAINS) from screening libraries and for their exclusion in bioassays. J Med Chem. 53(7):2719-40. 2010. PMID: 20131845 NIH Molecular Libraries Probe Production Network [MLPCN] NIH Chemical Genomics Center [NCGC] Structural Genomics Consortium (SGC) NIH Grant: 5U54 MH084681-02
# To each well of a 1,536w plate, 2ul of BAZ2B protein (final 50nM) and 1ul biotinylated histone peptide acetylated at Lys14 [b-H3(5-23)K14Ac] (final 50nM) were added in 1x PBS buffer, pH 7.4, containing 0.01% Tween-20, using a nanoliter dispenser. Formation of a protein-peptide complex proceeded at room temperature for 30 min. A Kalypsys pin-tool was employed to transfer 23 nL of library compound solution in DMSO to each well. Following a 30 min incubation of the protein-peptide complex with compounds at room temperature, a mixture of 40 ug/mL each streptavidin-coated donor and nickel chelate acceptor AlphaScreen beads (final 10 ug/mL) were added in a 1ul dispense for a final volume of 4ul. A brief centrifugation followed (1000rpm, 1 min) and were then incubated protected from the light for 20 min at room temperature. Plates were read on an EnVision multilabel plate reader using the 1,536 plate HTS AlphaScreen aperture (excitation time 80 ms, measurement time 240 ms).
# Potency means the concentration at half of the fitted maximal effect.
row,SMILES,Potency
1,Cc1ccc2c(c1)=C/C(=C\c1c(O)[nH]c(=O)[nH]c1=O)C(=O)N=2,inactive
2,O=c1c2ccccc2nc(/C=C/c2ccc(F)cc2)n1-c1ccccc1O,inactive
3,CCOc1cccc(=NC2CCCCC2)c2c(C)[nH]c(C)c12,inactive
4,OC(CNC1CCCCC1)c1ccccc1 (stereo unspecified),inactive
5,CCc1nc2ccccc2c(=O)n1-c1cccc(OC)c1,inactive
6,CCN(CC)C(=O)Oc1ccc(NC(=O)N2CCOCC2)cc1,inactive
7,COC(=O)C1=C(c2ccccc2OCc2ccccc2)C[C@@H]2CC[C@H]1N2C(=O)NCc1ccc(OC)cc1,inactive
8,CN1CCN(Cc2ccc(OC(F)(F)F)cc2)CC1,56.2 µM (active)
9,CCN(CC)C(=O)c1ccc(NC(=O)c2sccc2-c2ccccc2)cc1,inactive
10,Cc1cc(C=C2C(=O)NC(=O)NC2=O)c(C)n1-c1ccncc1,inactive
11,O=C(CCC(=O)N1C[C@H]2C[C@@H](C1)c1cccc(=O)n1C2)NCc1ccccc1C(F)(F)F,inactive
12,COc1cccc(N2C(=O)NC(=O)/C(=C\c3cn(C)c4ccccc34)C2=O)c1,inactive
13,Cc1ccc(-n2c(C)cc(/C=C3\C(=O)NC(=O)N(C)C3=O)c2C)cc1C,inactive
14,CCN(CC)c1ccc([N+](=O)[O-])c2cccnc12,28.2 µM (active)
15,COC(=O)C1=C(c2ccc(F)cc2F)C[C@@H]2CC[C@H]1N2C(=O)NC1CC1,inactive
16,Cc1cccc(NC(=O)N2CC3CC(C2)c2cccc(=O)n2C3)c1 (stereo unspecified),inactive
17,Cc1ccc(C2CN(C)CC2C(=O)c2ccc(F)cc2)cc1 (stereo unspecified),inactive
18,COC(=O)C1=C(c2ccc(F)cc2OCc2ccccc2)C[C@@H]2CC[C@H]1N2C(=O)NCc1ccc(C(C)(C)C)cc1,inactive
19,O=C(C1CCN(CC2CCCCC2)CC1)N1CCCC1,70.8 µM (active)
20,Cc1ccccc1N1C(=O)NC(=O)/C(=C\c2cc(C)n(C)c2C)C1=O,inactive
21,O=C1N=c2ccccc2=C/C1=C\c1c(O)[nH]c(=S)[nH]c1=O,inactive

row,SMILES,Potency
1,c1ccc(CC2CCCCN2)cc1 (stereo unspecified),inactive
2,CN1CCc2cc3c(cc2[C@H]1[C@@H]1OC(=O)c2c1ccc1c2OCO1)OCO3,inactive
3,C=CCN1C(=O)NC(=O)/C(=C/c2ccc(OCC(=O)Nc3ccc(C)cc3)cc2)C1=O,50.1 µM (active)
4,c1ccc(CCNC2CCCCCC2)cc1,70.8 µM (active)
5,Cc1cccc(N2C(=O)NC(=O)/C(=C\c3cnn(-c4ccccc4)c3)C2=O)c1,inactive
6,CCOc1ccc(-c2cc(C)[n+](CCN(CC)CC)c(-c3ccc(OCC)cc3)c2)cc1,inactive
7,O=C(OCC1O[C@@H](OC(=O)c2cc(O)c(O)c(O)c2)[C@@H](OC(=O)c2cc(O)c(O)c(O)c2)[C@@H](OC(=O)c2cc(O)c(O)c(O)c2)[C@@H]1OC(=O)c1cc(O)c(O)c(O)c1)c1cc(O)c(O)c(O)c1 (stereo partly specified),0.708 µM (active)
8,CN(C)C(=O)Oc1ccc(NC(=O)N2CCOCC2)cc1,inactive
9,CN(C)C(=O)Oc1ccc2c(c1)O/C(=C\c1ccccc1)C2=O,inactive
10,Cn1c(O)c(C(=Nc2ccc(F)cc2)c2ccccc2)c(=O)n(C)c1=O,inactive
11,CC(=O)Nc1ccc(C(=O)C(Cc2ccccc2)N(C)C)cc1 (stereo unspecified),inactive
12,CCc1ccc(OCC(=O)N2CCN(CC(=O)Nc3ccccc3Cl)CC2)cc1,inactive
13,CN(C)CC1CCCCC1=O (stereo unspecified),inactive
14,CC[N+](C)(CC)CCC[n+]1c(-c2ccccc2)c2cc(N)ccc2c2ccc(N)cc21,44.7 µM (active)
15,COC(=O)C1=C(c2ccc(F)cc2OCc2ccccc2)C[C@@H]2CC[C@H]1N2C(=O)NCc1ccc(Cl)cc1,inactive
16,O=C(Nc1ccc(Cl)cc1C(=O)c1ccccc1)c1cc(Cl)cc(Cl)c1,inactive
17,CC(C)c1c(CN(C)C(C)Cc2ccccc2)n(C)n(-c2ccccc2)c1=O (stereo unspecified),inactive
18,Fc1ccc(N2CCN(Cc3ccc4c(c3)OCO4)CC2)cc1,56.2 µM (active)
19,COC(=O)C1=C(c2ccc(C(C)=O)cc2)C[C@@H]2CC[C@H]1N2C(=O)NCCNC(C)=O,inactive
20,CCN1CCN(c2nc3c(c(=O)[nH]2)CCC3)CC1,inactive
21,CCOP(=S)(OCC)C(O)CCCCCn1c(=O)c(F)cn(C2CCCO2)c1=O (stereo unspecified),inactive

row,SMILES,Potency
1,CN(C)CC1Oc2ccccc2OC1(O)c1ccccc1 (stereo unspecified),inactive
2,CN(C)c1ccc(/C=C2\CC3C4CC=C5CC(O)CCC5(C)C4CCC3(C)C2=O)cc1 (stereo unspecified),inactive
3,CC/C(=N\NC(=O)c1ccccc1O)c1c(O)n(Cc2ccccc2)c(=O)[nH]c1=O,inactive
4,COC(=O)C1=C(c2ccc(F)cc2OCc2ccccc2)C[C@@H]2CC[C@H]1N2C(=O)NCc1ccc(OC)c(OC)c1,inactive
5,CCCCn1c(O)c(C(CC)=NCc2ccco2)c(=O)[nH]c1=O,inactive
6,COc1ccccc1OC(=O)c1ccc(C)c(S(=O)(=O)N2CCOCC2)c1,inactive
7,CCCCn1c(=O)c(C(=O)Nc2ccccc2Cl)c(O)c2ccccc21,inactive
8,COc1cccc(N2C(=O)NC(=O)/C(=C\c3ccc([N+](=O)[O-])s3)C2=O)c1,31.6 µM (active)
9,COc1ccc(CN2C(=O)NC(=O)/C(=C\c3ccc(OC)c(OC)c3OC)C2=O)cc1,inactive
10,Cc1cc(C(=O)OCC(=O)Nc2c(F)cccc2F)c(C)n1C1CC1,inactive
11,Cc1c(Oc2cc(NN3CCCCC3)c([N+](=O)[O-])cc2[N+](=O)[O-])cccc1[N+](=O)[O-],inactive
12,COc1cc(Cn2c(N)c(C(=O)NCc3ccco3)c3nc4ccccc4nc32)cc(OC)c1OC,inactive
13,Cc1cccc(Cn2cccc(C(=O)Nc3ccc4c(c3)OCCO4)c2=O)c1,inactive
14,CN(C)S(=O)(=O)c1cc(C(=O)N2CCC(C(=O)O)(c3ccccc3)CC2)ccc1Cl,inactive
15,c1cc2c(cc1[C@H]1OC[C@H]3[C@@H]1CO[C@@H]3c1ccc3c(c1)OCO3)OCO2,inactive
16,CCCCC(=O)N/N=C/c1c(O)n(CCC2=CCCCC2)c(=O)[nH]c1=O,79.4 µM (active)
17,CC1CCC(N(C)C2CCN(C)CC2)CC1 (stereo unspecified),inactive
18,C[C@]12CC[C@H](O)C[C@H]1CC[C@@H]1C2CC[C@]2(C)[C@@H](C3=CC(=O)OC3)[C@@H](O)C[C@]12O (stereo partly specified),inactive
19,COc1ccccc1CN1CCN(C(=O)Cc2ccccc2)CC1,50.1 µM (active)
20,Cc1ccc(C(C)C)c(OCC(=O)N2CCN(CC(=O)N3CCOCC3)CC2)c1,inactive
21,CN(C)C(=O)Oc1ccc(OCc2cccc[n+]2C)cc1,inactive

row,SMILES,Potency
1,Cc1ccc(S(=O)(=O)N(C)c2ccc(C(=O)NCC3(N(C)C)CCCCC3)cc2)cc1,inactive
2,Cc1nn(-c2ccccc2)c(C)c1NC(=O)COC(=O)Cc1ccccc1,inactive
3,C=CCN(CC=C)C(=O)Nc1ccc(OCC)cc1,inactive
4,CC(C)n1c(=O)c(C=Nc2ccc(Br)cc2)c(O)n(Cc2ccco2)c1=O,inactive
5,CN1CCN(Cc2ccccc2C(F)(F)F)CC1,inactive
6,O=C(O)CCn1cc(C=C2C(=O)NC(=S)NC2=O)c(-c2cccc(Br)c2)n1,79.4 µM (active)
7,CCC(=NCc1ccco1)c1c(O)n(Cc2ccccc2)c(=O)[nH]c1=O,50.1 µM (active)
8,O=C(c1ccccc1[N+](=O)[O-])N1CCC2(CC1)OCCO2,inactive
9,CC(C)c1ccc(OCC(=O)N2CCCN(C)CC2)cc1,inactive
10,CC(C)c1ccc(O)c(CN2CCN(c3ccccc3)CC2)c1,inactive
11,Cc1ccc(CN2CCCC(C(=O)c3ccc4c(c3)OCO4)C2)cc1C (stereo unspecified),inactive
12,CCOC(=O)C1(Cc2ccc(Cl)cc2)CCN(C(C)CCn2cccn2)CC1 (stereo unspecified),inactive
13,O=C1NC(=O)C(C/C=C/c2ccccc2)C(=O)N1,inactive
14,Cc1cc(/C=C2/C(=O)NC(=O)N(Cc3ccco3)C2=O)c(C)n1-c1ccc(C(=O)O)cc1,56.2 µM (active)
15,COc1ccc(CNCCc2ccc3c(c2)OCO3)c(OC)c1OC,50.1 µM (active)
16,CNC(=O)O/N=C(\N)Cc1csc2ccc(Cl)cc12,inactive
17,O=C(O)c1ccccc1NC(=O)C1C2CCC(O2)C1C(=O)O (stereo unspecified),inactive
18,O=C(N/N=C/c1c(O)n(Cc2ccccc2)c(=O)[nH]c1=O)c1ccccc1,50.1 µM (active)
